# Data published in PubChem BioAssay (Tox21).
# Inconclusive results are not listed. A number with no mark means an inactive call. Activity calls are given as the source filed them. Unless noted, calls follow the shape of the full dose curve.
# System: not listed separately
# Assay: p53 small molecule agonists, cell-based qHTS assay (AID 1963582; active = well fitted activation curve with a large enough effect in the signal ratio in the repeat runs, not every such curve was filed as active; the % refers to the signal ratio; also: potency is read from the fitted curve at half-maximal effect)
# Settings: HCT-116 p53RE-bla reporter, beta-lactamase FRET ratio, 16 h; series mostly up to 66 µM; activation: at the top concentration
# How it was run: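 Agonist activity was scored from beta-lactamase FRET fluorescence in p53RE-bla cells treated 16 h at 37 C with compounds in DMSO, substrate incubation being 2 h at room temperature.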
# % is scaled to controls: 0 for no effect and ±100 for the full control effect.
Structure (SMILES),activation,Potency
OCCOc1ccc(OCCO)cc1,-1.92%,–
N#CCC(=O)O,–,inactive
Nc1ncnc2c1ncn2[C@@H]1O[C@H](COP(=O)(O)O)[C@@H](O)[C@H]1O,2.58% [at 30.3 µM],–
CCc1ccc(C)nc1,1.7%,–
CN(C)c1ccc(/C=C/c2ccc([N+](=O)[O-])cc2)cc1,-2.24% [at 5.99 µM],–
C/C=C(\C)C(=O)OC/C=C(\C)CCC=C(C)C,0.18%,–
CC(=O)/C=C/C1C(C)=CCC(C)C1(C)C (stereo unspecified),-1.21%,–
Cc1cccc(C)c1NC(=O)CC12CCCN1CCC2,-4.6% [at 30.3 µM],–
CC(=O)N1CCN(c2ccc(O)cc2)CC1,1.75% [at 30.3 µM],–
C=C(C)C(=O)OCCCCCCOC(=O)C(=C)C,0.361%,–
O=C1CCN(c2ccccc2)N1,-0.772%,–
Cl/C(=C\n1cncn1)c1ccc(Cl)cc1Cl,-2.78% [at 30.3 µM],–
COc1cc(C(=O)N2CCCCCCC2)cc(OC)c1OC,0.479% [at 30.3 µM],–
COC(=O)N[C@H](C(=O)N[C@@H](Cc1ccccc1)[C@@H](O)CN(Cc1ccc(-c2ccccn2)cc1)NC(=O)[C@@H](NC(=O)OC)C(C)(C)C)C(C)(C)C,-2% [at 30.3 µM],–
Clc1nc2ccccc2s1,1.29%,–
COC(=O)Nc1nc2ccc(Sc3ccccc3)cc2[nH]1,–,0.363 µM (active)
CN1N=C(C(N)=O)CCC1=O,-0.123% [at 30.3 µM],–
CCCCC(CC)CCC(CC(C)C)OS(=O)(=O)O (stereo unspecified),-3.28%,–

Structure (SMILES),activation,Potency
CSc1cnccn1,1.66%,–
CCCCCCCOC(=O)c1ccccc1C(=O)OCCCCCCC,-5.57%,–
CC1CC(=O)CC(C)(C)C1 (stereo unspecified),-0.0526%,–
O=[Si]=O,1.59%,–
CCCCCCCC(OC)OC,0.32% [at 30.3 µM],–
NS(=O)(=O)c1cc2c(cc1Cl)NC(CC1CCCC1)NS2(=O)=O (stereo unspecified),1.36% [at 30.3 µM],–
N#CCc1cccc(C(F)(F)F)c1,1.79%,–
Clc1ccccc1-c1nc(-c2ccncc2)no1,-6.26% [at 30.3 µM],–
CO[Si](CCCNCCNCCN)(OC)OC,-3.93%,–
CC(=O)c1ccc2c(c1)CCCC2,-0.431%,–
NC(=O)c1cccc([N+](=O)[O-])c1,-1.07%,–
CCOc1cc(NC(C)=O)ccc1C(=O)OC,-2.45% [at 30.3 µM],–
CCCC(O)C(O)CO (stereo unspecified),4.81%,–
C[Si](C)(C)Cl,1.24%,–
COC(=O)c1c(Cl)c(Cl)c(C(=O)OC)c(Cl)c1Cl,–,inactive
Cc1ccc2n[nH]nc2c1,5.01%,–
CCCOC(=O)C(C)O (stereo unspecified),1.31%,–

# Target: 5-hydroxytryptamine receptor 2A (Homo sapiens) (UniProt P28223)
# Sequence (P28223 whole entry, looked up): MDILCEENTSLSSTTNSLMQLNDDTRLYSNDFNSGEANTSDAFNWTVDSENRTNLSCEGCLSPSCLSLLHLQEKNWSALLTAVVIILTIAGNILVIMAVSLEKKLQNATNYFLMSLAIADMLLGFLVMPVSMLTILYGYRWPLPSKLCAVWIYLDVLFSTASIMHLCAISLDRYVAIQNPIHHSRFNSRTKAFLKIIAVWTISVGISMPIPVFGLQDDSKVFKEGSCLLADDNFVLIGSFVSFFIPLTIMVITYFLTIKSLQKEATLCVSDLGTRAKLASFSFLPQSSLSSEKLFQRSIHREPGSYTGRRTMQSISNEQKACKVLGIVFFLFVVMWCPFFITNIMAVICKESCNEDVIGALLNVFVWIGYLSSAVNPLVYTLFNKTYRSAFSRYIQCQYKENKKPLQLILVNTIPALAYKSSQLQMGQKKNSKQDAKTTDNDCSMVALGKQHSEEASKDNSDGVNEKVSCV
# Assay: 5-hydroxytryptamine receptor 2A (HTR2A) small molecule antagonists, cell-based qHTS assay (AID 1963586); also: nearly all actives have a fitted effect of over 45% in size
# Settings: HTR2A-CHO cells, DOI-induced calcium flux, fluorescence; series mostly up to 61.5 µM; activity, negative = inhibition: at the top concentration
# How it was run: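 Antagonist-mode intracellular calcium assay: DOI (4 nM) added after 5 min compound pre-incubation at room temperature to dye-loaded HTR2A-CHO cells. Fluorescence followed for 3 min, sampled every second.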
Structure (SMILES),"activity, negative = inhibition",Potency
OCCOc1ccc(OCCO)cc1,-46.8%,–
N#CCC(=O)O,–,inactive
Nc1ncnc2c1ncn2[C@@H]1O[C@H](COP(=O)(O)O)[C@@H](O)[C@H]1O,-19.3% [at 28.5 µM],–
CCc1ccc(C)nc1,0.004%,–
CN(C)c1ccc(/C=C/c2ccc([N+](=O)[O-])cc2)cc1,-0.541% [at 5.62 µM],–
C/C=C(\C)C(=O)OC/C=C(\C)CCC=C(C)C,5.66%,–
CC(=O)/C=C/C1C(C)=CCC(C)C1(C)C (stereo unspecified),9.48%,–
Cc1cccc(C)c1NC(=O)CC12CCCN1CCC2,8.52% [at 28.5 µM],–
CC(=O)N1CCN(c2ccc(O)cc2)CC1,2.09% [at 28.5 µM],–
C=C(C)C(=O)OCCCCCCOC(=O)C(=C)C,4.34%,–
O=C1CCN(c2ccccc2)N1,-7.82%,–
Cl/C(=C\n1cncn1)c1ccc(Cl)cc1Cl,-5.12% [at 28.5 µM],–
COc1cc(C(=O)N2CCCCCCC2)cc(OC)c1OC,14.6% [at 28.5 µM],–
COC(=O)N[C@H](C(=O)N[C@@H](Cc1ccccc1)[C@@H](O)CN(Cc1ccc(-c2ccccn2)cc1)NC(=O)[C@@H](NC(=O)OC)C(C)(C)C)C(C)(C)C,6.18% [at 28.5 µM],–
Clc1nc2ccccc2s1,-11.2%,–
CN1N=C(C(N)=O)CCC1=O,8.92% [at 28.5 µM],–
CCCCC(CC)CCC(CC(C)C)OS(=O)(=O)O (stereo unspecified),9.27%,–
CSc1cnccn1,3.32%,–

Structure (SMILES),"activity, negative = inhibition",Potency
CCCCCCCOC(=O)c1ccccc1C(=O)OCCCCCCC,2.23%,–
CC1CC(=O)CC(C)(C)C1 (stereo unspecified),-6.02%,–
O=[Si]=O,6.93%,–
CCCCCCCC(OC)OC,2.08% [at 28.5 µM],–
NS(=O)(=O)c1cc2c(cc1Cl)NC(CC1CCCC1)NS2(=O)=O (stereo unspecified),-1.09% [at 28.5 µM],–
N#CCc1cccc(C(F)(F)F)c1,8.38%,–
Clc1ccccc1-c1nc(-c2ccncc2)no1,-29.9% [at 28.5 µM],–
CO[Si](CCCNCCNCCN)(OC)OC,-10.9%,–
CC(=O)c1ccc2c(c1)CCCC2,0.67%,–
Nc1c2ccccc2nc2ccccc12,7.96% [at 28.5 µM],–
NC(=O)c1cccc([N+](=O)[O-])c1,16.8%,–
CCOc1cc(NC(C)=O)ccc1C(=O)OC,-9.65% [at 28.5 µM],–
CCCC(O)C(O)CO (stereo unspecified),-5.22%,–
O=C(O)c1ccc(O)cc1O,2.63%,–
C[Si](C)(C)Cl,1.48%,–
COC(=O)c1c(Cl)c(Cl)c(C(=O)OC)c(Cl)c1Cl,2.81%,–
Cc1ccc2n[nH]nc2c1,0.298%,–
CCCOC(=O)C(C)O (stereo unspecified),-7.02%,–

# Target: 5-hydroxytryptamine receptor 2A (Homo sapiens) (UniProt P28223)
# Assay: 5-hydroxytryptamine receptor 2A (HTR2A) small molecule agonists, cell-based qHTS assay (AID 1963587); also: nearly all actives have a fitted effect of over 30% in size; also: potency is read from the fitted curve at half-maximal effect
# Settings: HTR2A-CHO cells, calcium flux fluorescence, agonist mode; series mostly up to 76.8 µM; activation: at the top concentration
# How it was run: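 CHO cells stably expressing human HTR2A, plated 18 h, loaded with calcium dye 1 h at 37 C. Agonist mode: compounds added and intracellular calcium fluorescence recorded kinetically for 2 min at 1 sec intervals.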
Structure (SMILES),activation,Potency
OCCOc1ccc(OCCO)cc1,0.971%,–
N#CCC(=O)O,–,inactive
Nc1ncnc2c1ncn2[C@@H]1O[C@H](COP(=O)(O)O)[C@@H](O)[C@H]1O,-0.922% [at 35.6 µM],–
CCc1ccc(C)nc1,-0.822%,–
CN(C)c1ccc(/C=C/c2ccc([N+](=O)[O-])cc2)cc1,13.3% [at 7.02 µM],–
C/C=C(\C)C(=O)OC/C=C(\C)CCC=C(C)C,-0.544%,–
CC(=O)/C=C/C1C(C)=CCC(C)C1(C)C (stereo unspecified),2.9%,–
Cc1cccc(C)c1NC(=O)CC12CCCN1CCC2,1.73% [at 35.6 µM],–
CC(=O)N1CCN(c2ccc(O)cc2)CC1,-3.12% [at 35.6 µM],–
C=C(C)C(=O)OCCCCCCOC(=O)C(=C)C,2.22%,–
O=C1CCN(c2ccccc2)N1,-1.54%,–
Cl/C(=C\n1cncn1)c1ccc(Cl)cc1Cl,-1.7% [at 35.6 µM],–
COc1cc(C(=O)N2CCCCCCC2)cc(OC)c1OC,0.534% [at 35.6 µM],–
COC(=O)N[C@H](C(=O)N[C@@H](Cc1ccccc1)[C@@H](O)CN(Cc1ccc(-c2ccccn2)cc1)NC(=O)[C@@H](NC(=O)OC)C(C)(C)C)C(C)(C)C,21.8% [at 35.6 µM],–
Clc1nc2ccccc2s1,-8.93%,–
CN1N=C(C(N)=O)CCC1=O,7.4% [at 35.6 µM],–
CCCCC(CC)CCC(CC(C)C)OS(=O)(=O)O (stereo unspecified),-2.43%,–
CSc1cnccn1,12.3%,–

Structure (SMILES),activation,Potency
CCCCCCCOC(=O)c1ccccc1C(=O)OCCCCCCC,-0.0239%,–
CC1CC(=O)CC(C)(C)C1 (stereo unspecified),0.481%,–
O=[Si]=O,0.403%,–
CCCCCCCC(OC)OC,-0.169% [at 35.6 µM],–
NS(=O)(=O)c1cc2c(cc1Cl)NC(CC1CCCC1)NS2(=O)=O (stereo unspecified),-14.8% [at 35.6 µM],–
N#CCc1cccc(C(F)(F)F)c1,-1.35%,–
CC(C)(c1cc(Br)c(O)c(Br)c1)c1cc(Br)c(O)c(Br)c1,–,48.8 µM (active)
Clc1ccccc1-c1nc(-c2ccncc2)no1,2.76% [at 35.6 µM],–
CO[Si](CCCNCCNCCN)(OC)OC,-3.04%,–
CC(=O)c1ccc2c(c1)CCCC2,-19.6%,–
NC(=O)c1cccc([N+](=O)[O-])c1,-0.804%,–
CCOc1cc(NC(C)=O)ccc1C(=O)OC,-0.159% [at 35.6 µM],–
CCCC(O)C(O)CO (stereo unspecified),2.06%,–
C[Si](C)(C)Cl,-1.19%,–
COC(=O)c1c(Cl)c(Cl)c(C(=O)OC)c(Cl)c1Cl,16.4%,–
Cc1ccc2n[nH]nc2c1,-2.33%,–
CCCOC(=O)C(C)O (stereo unspecified),1.88%,–
